Measured values: the supplement of paper PMC12067093, “Discovery and optimisation of a covalent ligand for TRIM25 and its application to targeted protein ubiquitination” (Chemical Science, 2025)
About 21,000 targets were measured; listed, in parts, are those with the largest changes and a random draw of the rest.

Compound: CC1Cc2ccccc2N1C(=O)C1CCCN(C1)C(=O)CCl (mixture of isomers) [TRIM25 ligand 11 (diastereomer mixture)]
Assay: probe-labelled cysteine peptide fold change vs DMSO (competition) (log2 fold change); higher = less target engagement (more negative = stronger competition)
Settings: THP-1, incubation time: 4 h
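Further: competitive chemoproteomic profiling in live THP-1 cells with an iodoacetamide desthiobiotin (IA-DTB) probe, comparing probe-labelled peptide intensities in compound-treated cells against DMSO-treated controls.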

UniProt Q6ZRS2, sequence (Q6ZRS2 whole entry, looked up): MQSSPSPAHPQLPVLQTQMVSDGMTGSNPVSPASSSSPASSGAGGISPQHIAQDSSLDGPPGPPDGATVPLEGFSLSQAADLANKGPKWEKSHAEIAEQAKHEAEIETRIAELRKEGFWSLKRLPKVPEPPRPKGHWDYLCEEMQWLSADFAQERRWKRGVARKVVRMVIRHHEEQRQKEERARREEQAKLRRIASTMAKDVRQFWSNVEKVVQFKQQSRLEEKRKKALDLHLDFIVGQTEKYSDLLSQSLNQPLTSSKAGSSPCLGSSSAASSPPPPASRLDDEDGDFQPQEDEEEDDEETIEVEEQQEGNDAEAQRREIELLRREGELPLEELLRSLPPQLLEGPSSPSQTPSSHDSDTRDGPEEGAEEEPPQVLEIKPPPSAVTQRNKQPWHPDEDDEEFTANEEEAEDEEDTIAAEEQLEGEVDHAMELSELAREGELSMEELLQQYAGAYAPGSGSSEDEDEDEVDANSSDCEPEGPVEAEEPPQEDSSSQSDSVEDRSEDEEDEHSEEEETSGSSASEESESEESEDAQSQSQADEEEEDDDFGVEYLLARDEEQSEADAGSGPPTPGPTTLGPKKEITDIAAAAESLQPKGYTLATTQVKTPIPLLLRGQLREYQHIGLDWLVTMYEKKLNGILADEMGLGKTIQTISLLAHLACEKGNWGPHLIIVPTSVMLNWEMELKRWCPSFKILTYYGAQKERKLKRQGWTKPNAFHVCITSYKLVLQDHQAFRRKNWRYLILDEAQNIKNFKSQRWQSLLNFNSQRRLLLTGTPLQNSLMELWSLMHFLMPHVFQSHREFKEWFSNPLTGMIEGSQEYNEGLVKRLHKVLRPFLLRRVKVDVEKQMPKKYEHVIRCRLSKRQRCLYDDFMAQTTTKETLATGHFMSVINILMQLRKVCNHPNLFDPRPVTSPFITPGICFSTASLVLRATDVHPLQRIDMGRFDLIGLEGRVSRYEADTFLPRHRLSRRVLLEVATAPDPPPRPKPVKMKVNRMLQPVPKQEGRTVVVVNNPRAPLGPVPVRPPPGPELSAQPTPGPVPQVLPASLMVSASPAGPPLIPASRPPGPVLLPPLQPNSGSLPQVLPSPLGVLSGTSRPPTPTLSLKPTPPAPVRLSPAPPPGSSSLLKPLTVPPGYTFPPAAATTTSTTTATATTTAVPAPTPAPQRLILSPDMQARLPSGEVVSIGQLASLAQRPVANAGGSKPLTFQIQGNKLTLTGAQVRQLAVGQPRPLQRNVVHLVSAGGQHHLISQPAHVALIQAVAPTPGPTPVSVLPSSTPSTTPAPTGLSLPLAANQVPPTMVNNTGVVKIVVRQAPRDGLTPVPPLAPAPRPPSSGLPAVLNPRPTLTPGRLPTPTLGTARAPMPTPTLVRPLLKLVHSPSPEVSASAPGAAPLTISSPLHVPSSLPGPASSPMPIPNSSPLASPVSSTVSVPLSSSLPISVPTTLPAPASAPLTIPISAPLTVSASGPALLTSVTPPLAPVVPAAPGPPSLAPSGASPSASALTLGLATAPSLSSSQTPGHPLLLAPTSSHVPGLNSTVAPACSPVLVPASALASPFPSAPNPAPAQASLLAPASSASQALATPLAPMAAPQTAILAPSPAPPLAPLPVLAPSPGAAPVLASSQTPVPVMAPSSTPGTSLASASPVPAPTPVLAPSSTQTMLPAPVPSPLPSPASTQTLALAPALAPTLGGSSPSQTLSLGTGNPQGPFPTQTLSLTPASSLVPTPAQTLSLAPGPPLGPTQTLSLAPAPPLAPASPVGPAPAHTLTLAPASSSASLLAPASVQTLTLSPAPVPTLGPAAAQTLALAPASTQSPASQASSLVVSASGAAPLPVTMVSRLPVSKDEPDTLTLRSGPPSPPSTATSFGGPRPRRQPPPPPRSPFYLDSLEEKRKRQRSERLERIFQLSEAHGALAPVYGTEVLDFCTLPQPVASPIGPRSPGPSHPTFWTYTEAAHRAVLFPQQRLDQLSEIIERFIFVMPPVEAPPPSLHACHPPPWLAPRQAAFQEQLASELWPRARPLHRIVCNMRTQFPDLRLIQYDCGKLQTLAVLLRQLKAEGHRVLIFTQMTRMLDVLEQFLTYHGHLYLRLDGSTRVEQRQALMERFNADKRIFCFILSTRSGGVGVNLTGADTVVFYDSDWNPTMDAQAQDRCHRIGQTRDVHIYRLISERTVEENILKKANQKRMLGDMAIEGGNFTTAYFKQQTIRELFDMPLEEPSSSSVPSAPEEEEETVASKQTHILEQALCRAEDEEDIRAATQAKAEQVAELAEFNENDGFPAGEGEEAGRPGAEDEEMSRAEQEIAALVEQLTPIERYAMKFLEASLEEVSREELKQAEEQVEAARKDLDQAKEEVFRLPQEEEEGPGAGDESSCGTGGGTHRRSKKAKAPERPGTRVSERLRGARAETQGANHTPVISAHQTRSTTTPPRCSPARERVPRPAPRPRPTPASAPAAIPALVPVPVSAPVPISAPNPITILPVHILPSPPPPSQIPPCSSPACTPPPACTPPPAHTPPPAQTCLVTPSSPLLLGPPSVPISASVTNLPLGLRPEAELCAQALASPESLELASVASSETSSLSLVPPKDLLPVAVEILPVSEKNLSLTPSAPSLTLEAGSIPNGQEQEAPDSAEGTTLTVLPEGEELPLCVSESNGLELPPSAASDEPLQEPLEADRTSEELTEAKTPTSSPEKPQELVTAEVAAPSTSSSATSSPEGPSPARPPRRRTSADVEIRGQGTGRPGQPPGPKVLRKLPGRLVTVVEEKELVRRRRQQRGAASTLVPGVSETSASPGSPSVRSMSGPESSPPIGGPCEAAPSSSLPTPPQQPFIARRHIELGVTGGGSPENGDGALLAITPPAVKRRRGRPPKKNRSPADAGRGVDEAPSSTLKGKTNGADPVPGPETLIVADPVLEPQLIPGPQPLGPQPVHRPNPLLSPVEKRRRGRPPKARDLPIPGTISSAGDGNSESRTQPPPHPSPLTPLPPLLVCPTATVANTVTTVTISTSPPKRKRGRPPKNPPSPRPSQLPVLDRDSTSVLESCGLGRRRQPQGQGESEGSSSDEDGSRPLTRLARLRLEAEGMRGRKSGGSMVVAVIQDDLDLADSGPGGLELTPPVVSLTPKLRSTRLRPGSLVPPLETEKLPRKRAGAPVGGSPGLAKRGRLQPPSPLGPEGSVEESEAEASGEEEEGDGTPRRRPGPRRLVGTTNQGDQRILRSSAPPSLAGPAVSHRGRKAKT
UniProt P08697, sequence (P08697 whole entry): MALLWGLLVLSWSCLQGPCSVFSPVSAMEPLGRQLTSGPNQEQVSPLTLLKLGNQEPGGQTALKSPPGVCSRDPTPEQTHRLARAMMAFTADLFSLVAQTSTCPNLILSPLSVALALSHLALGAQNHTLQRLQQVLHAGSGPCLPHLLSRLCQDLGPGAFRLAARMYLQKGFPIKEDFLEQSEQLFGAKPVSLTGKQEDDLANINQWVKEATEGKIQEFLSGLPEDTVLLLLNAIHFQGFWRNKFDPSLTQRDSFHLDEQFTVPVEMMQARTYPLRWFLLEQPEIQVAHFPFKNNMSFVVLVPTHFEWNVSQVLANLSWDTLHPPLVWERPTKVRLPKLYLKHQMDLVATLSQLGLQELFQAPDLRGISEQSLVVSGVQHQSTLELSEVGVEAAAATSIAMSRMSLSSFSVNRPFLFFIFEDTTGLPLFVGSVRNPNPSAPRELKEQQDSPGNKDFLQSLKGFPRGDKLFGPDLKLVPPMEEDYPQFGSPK
UniProt Q8N5C6, sequence (Q8N5C6 whole entry, looked up): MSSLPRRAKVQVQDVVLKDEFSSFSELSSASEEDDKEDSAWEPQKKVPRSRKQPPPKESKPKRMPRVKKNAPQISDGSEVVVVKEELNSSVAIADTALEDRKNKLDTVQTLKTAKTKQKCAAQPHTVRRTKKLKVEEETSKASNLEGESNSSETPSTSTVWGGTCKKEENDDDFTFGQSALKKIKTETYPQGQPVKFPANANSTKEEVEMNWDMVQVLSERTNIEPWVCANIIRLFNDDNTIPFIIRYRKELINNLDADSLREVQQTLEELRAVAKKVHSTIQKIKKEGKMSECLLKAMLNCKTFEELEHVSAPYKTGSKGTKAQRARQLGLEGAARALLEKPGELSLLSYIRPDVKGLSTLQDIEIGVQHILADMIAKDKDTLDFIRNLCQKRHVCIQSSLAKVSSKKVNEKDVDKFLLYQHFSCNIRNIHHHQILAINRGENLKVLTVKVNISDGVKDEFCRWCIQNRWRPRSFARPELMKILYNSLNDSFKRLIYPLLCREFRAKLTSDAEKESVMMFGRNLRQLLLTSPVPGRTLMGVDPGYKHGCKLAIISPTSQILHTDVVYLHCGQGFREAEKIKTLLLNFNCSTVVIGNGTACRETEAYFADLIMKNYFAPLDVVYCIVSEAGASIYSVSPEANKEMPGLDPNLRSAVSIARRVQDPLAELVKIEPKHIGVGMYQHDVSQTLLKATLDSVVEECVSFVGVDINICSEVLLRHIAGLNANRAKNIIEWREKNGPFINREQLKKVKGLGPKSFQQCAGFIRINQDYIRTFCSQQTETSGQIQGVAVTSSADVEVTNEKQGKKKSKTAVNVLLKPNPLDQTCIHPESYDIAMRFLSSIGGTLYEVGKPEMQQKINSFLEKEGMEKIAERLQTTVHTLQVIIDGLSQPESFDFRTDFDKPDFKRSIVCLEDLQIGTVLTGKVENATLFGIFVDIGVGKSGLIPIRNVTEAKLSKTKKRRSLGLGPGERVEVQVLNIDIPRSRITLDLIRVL
UniProt P05141, sequence (P05141 whole entry, looked up): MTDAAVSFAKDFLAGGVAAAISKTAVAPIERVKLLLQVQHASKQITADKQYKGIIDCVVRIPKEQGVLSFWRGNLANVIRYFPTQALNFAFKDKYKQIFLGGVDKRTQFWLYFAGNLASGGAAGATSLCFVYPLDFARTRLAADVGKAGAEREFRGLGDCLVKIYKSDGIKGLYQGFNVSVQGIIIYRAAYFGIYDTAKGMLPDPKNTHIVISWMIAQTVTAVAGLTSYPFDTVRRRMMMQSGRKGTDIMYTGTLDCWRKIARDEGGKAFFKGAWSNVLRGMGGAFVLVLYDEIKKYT
UniProt P05109, sequence (P05109 whole entry): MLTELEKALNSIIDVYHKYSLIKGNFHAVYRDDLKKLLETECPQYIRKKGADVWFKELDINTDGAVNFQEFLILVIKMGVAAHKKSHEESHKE

Target	probe-labelled cysteine peptide fold change (10 µM)	probe-labelled cysteine peptide fold change (50 µM)
SLC15A4_Q8N697_269_ILTYSCCSQK (UniProt Q8N697)	-0.00859	-0.114
SMCHD1_A6NHR9_474_RPIFECFWNGR (UniProt A6NHR9)	-0.00857	0.0994
S100A8_P05109_42_LLETECPQYIR (UniProt P05109)	-0.0697	-0.229
SMARCB1_Q12824_147_NSQWVPTLPNSSHHLDAVPCSTTINR (UniProt Q12824)	-0.0549	-0.612
SMARCC2_Q8TAQ2_80_CFLDFK (UniProt Q8TAQ2)	-0.00468	0.128
SLC25A5_P05141_257_KGTDIMYTGTLDCWR (UniProt P05141)	-0.0817	-0.062
RRP12_Q5JTH9_102_SSGTFLSGLSDCTNVTFSK (UniProt Q5JTH9)	0.0888	0.0733
SRBD1_Q8N5C6_912_SIVCLEDLQIGTVLTGK (UniProt Q8N5C6)	0.0769	-0.14
SMPD4_Q9NXE4_221_TSDCAYFILVDR (UniProt Q9NXE4)	0.14	0.266
SND1_Q7KZF4_96_EVCFTIENK (UniProt Q7KZF4)	0.00729	0.0683
SETX_Q7Z333_1398_AGSHTAQNSDIFVPESDRSDYNCTGGTEVLANSNR (UniProt Q7Z333)	-0.136	-0.652
RUFY1_Q96T51_692_VCDSCHTLLLQR (UniProt Q96T51)	0.114	-0.0564
RPS6KA1_Q15418_432_ETIGVGSYSECKR (UniProt Q15418)	0.185	-0.833
SPCS2_Q15005_17+26_SGGSGGCSGAGGASNCGTGSGR (UniProt Q15005)	-0.266	-0.603
SBF1_O95248_839_VCTESGVTSDHLK (UniProt O95248)	0.116	0.0908
SLC25A10_Q9UBX3_69_TDGILALYSGLSASLCR (UniProt Q9UBX3)	0.0966	0.615
RRAGB_Q5VZM2_185_IFCLVHK (UniProt Q5VZM2)	0.162	0.183
SPATA5L1_Q9BVQ7_104_LLLVPCPPLRR (UniProt Q9BVQ7)	-0.0644	0.126
SERPINF2_P08697_152_LCQDLGPGAFR (UniProt P08697)	0.591	0.7

Target	probe-labelled cysteine peptide fold change (10 µM)	probe-labelled cysteine peptide fold change (50 µM)
SMARCD2_Q92925_298_CTLLLMLDHQPPQYK (UniProt Q92925)	-0.0298	-0.00447
SEC23B_Q15437_40_MVVPLACLLTPLK (UniProt Q15437)	-0.0615	-0.0659
SPTLC2_O15270_99_CHHATER (UniProt O15270)	0.261	0.971
RTN3_O95197-3_42_SCSSSCAVHDLIFWR (UniProt O95197)	-0.124	-0.737
SAMD4B_Q5PRF9_20_GWNECEQTVALLSLLK<|>SAMD4A_Q9UPU9_20_GWNECEQTVALLSLLK (UniProt Q9UPU9+Q5PRF9)	-0.204	0.121
RPS28_P62857_27_TGSQGQCTQVRVEFMDDTSR (UniProt P62857)	-0.718	-0.281
SERBP1_Q8NC51_11_PGHLQEGFGCVVTNRFDQLFDDESDPFEVLK (UniProt Q8NC51)	-0.323	-0.648
SATB2_Q9UPW6_159_IQLQSCSK (UniProt Q9UPW6)	0.071	-0.00125
RSPRY1_Q96DX4_190_LTEILNLNGEVACQDSSHPAK (UniProt Q96DX4)	-0.258	-0.129
SKAP2_O75563_186_DCCFEISAPDK (UniProt O75563)	0.239	0.128
SPTAN1_Q13813_1622_GACAGSEDAVK (UniProt Q13813)	-0.135	-0.00186
SPATA5_Q8NB90_574_VLCNEAGLCALRR (UniProt Q8NB90)	-0.161	-0.0738
SETD3_Q86TU7_36_CSSPAPGPGK (UniProt Q86TU7)	-0.0972	-0.145
SETX_Q7Z333_1416_CMPSEPETIK (UniProt Q7Z333)	-0.13	-0.585
SRCAP_Q6ZRS2_1926_IFQLSEAHGALAPVYGTEVLDFCTLPQPVASPIGPR (UniProt Q6ZRS2)	0.683	0.741
RTRAF_Q9Y224_19_LTALDYHNPAGFNCK (UniProt Q9Y224)	0.414	0.404
RRP12_Q5JTH9_673_GCQAEADRAEVSR (UniProt Q5JTH9)	0.0652	-0.00566
SEC62_Q99442_55_AVDCLLDSK (UniProt Q99442)	-0.122	-0.249
SLMAP_Q14BN4_120_KVTHGCIVSTIK (UniProt Q14BN4)	-0.0304	0.0755
